Source: PubChem BioAssay (NCI)
The panel holds about 83,000 compounds, 20% with a hit somewhere; the sample as a whole holds those more often.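 Step 1: grow cells in 96-well plates. Step 2: add test compound at a single concentration. Step 3: incubate 48 h. Step 4: record percent growth.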 Unmarked numbers belong to inactive results. Active and inactive are the calls of the source. How the source made its calls: active means growth percent below 10; inactive means the rest.

Test system: MDA-MB-468 breast
Experiment: NCI-60 one-dose screen, 48 h (100 = growth as untreated, 0 = no growth, -100 = all killed)
Settings: 10 µM unless noted

SMILES	growth
Cc1ccc(NC(=O)c2ccc(CN3CCN(C)CC3)c(I)c2)cc1Oc1ccc(-c2[nH]nc3ncnc(N)c23)cc1	105%
Cc1nccc2c3ccc(OCc4cn(-c5ccc(Br)cc5)nn4)cc3n(CCCc3ccccc3)c12	108%
C=C(C)[C@@H]1CC[C@]2(C(=O)N3CCOCC3)CC[C@]3(C)[C@H](CC[C@@H]4[C@@]5(C)C/C(=C/c6ccncc6)C(=O)C(C)(C)[C@@H]5CC[C@]43C)[C@@H]12	21.4%
O=C(CNCCN1CCOCC1)N1c2cccc3cccc(c23)N(C(=O)CNCCN2CCOCC2)C1c1cn(-c2ccccc2)nc1-c1cccc([N+](=O)[O-])c1	35.8%
COc1cccc(-c2nn(-c3ccccc3)cc2-c2ccnc(NCCNS(=O)(=O)c3ccc(Cl)cc3)c2)c1	16.9%
C=C[C@@H]1C[C@@H]2Cc3cc(F)ccc3N1O2	116%
CS(=O)(=O)c1ccc(-c2nc3ccccn3c2-c2nc3ccc([N+](=O)[O-])cc3[nH]2)cc1	104%
Cc1nc(Nc2cccnc2)sc1C(=O)/C=C/c1ccc(Cl)cc1	11.8%
O=C(O)c1cc([N+](=O)[O-])ccc1Br	96.5%
COC(=O)C1(C)CCC[C@]2(C)[C@H]3C[C@H]4C(C(C)C)=C[C@]3(CC[C@@H]12)[C@H]1[C@@H]4[C@@H](OCC#CCN2CCOCC2)CC[C@@H]1OCC#CCN1CCOCC1 (stereo not given in full)	80%
OC[C@H]1OC([S-])[C@H](O)[C@@H](O)[C@@H]1O.[Au+] (stereo not given in full)	90.7%
Cn1ccnc1C(=O)/C=C/c1ccc(CC(=O)Nc2ccc(Cl)cc2)cc1	-15.4% (active)
C=C(C)[C@@H]1CC[C@]2(C(=O)OCCOCCOCC[P+](c3ccccc3)(c3ccccc3)c3ccccc3)CC[C@]3(C)[C@H](CC[C@@H]4[C@@]5(C)CC[C@H](C)C(C)(C)[C@@H]5CC[C@]43C)[C@@H]12	-67.6% (active)
Cc1c(C(=O)/C=C/Nc2c(Cl)cc(S(N)(=O)=O)cc2Cl)sc2nc3ccccc3n12	102%
CN[C@@H]1C[C@H]2O[C@@](C)([C@@H]1OC)n1c3ccccc3c3c4c(c5c6ccccc6n2c5c31)C(=O)N[C@H]4O	-56.3% (active)
O=C(c1ccc2ncc(-c3nc(NC4CC4)ncc3F)n2c1)N1CCOCC1	32.8%
C/C(=N/NC(N)=S)C(=O)O	39.2%
Fc1cc2[nH]ncc2c2c3c(c(-c4cn[nH]c4C(F)(F)F)nc12)CCCC3	-20.3% (active)
Cc1c([C@H](C(Cl)Cl)[C@H](O)[C@H]2C[C@H](C)C(=O)O2)ccc2c1C(=O)[C@H]1[C@H]2C[C@@H](Br)[C@@]23O[C@@H](CO[C@H]2O)CC13C (stereo not given in full)	17.5%
c1ccc(Cn2cc(-c3nc4ccccc4s3)c3cccnc32)cc1	99.4%

SMILES	growth
O=C1[C@@H]2Cc3c([nH]c4ccccc34)[C@H](c3c(Cl)cccc3Cl)N2C(=O)CN1C1CCN(Cc2c(F)cccc2F)CC1	102%
COc1ccc(OC)c(CCn2cncc2-c2c[nH]c3cc(Br)ccc23)c1	-5.69% (active)
CCCCNc1cc(C(=O)O)cc(S(N)(=O)=O)c1Oc1ccccc1	94.1%
Cc1cc(C)c(C#N)c(Sc2nc(C)c([N+](=O)[O-])c(C)c2C#N)n1	46%
CCCCCCCC/C=C\CCCCCCCCOc1cccc(CC(=O)NCC[N+]2(C)CCOCC2)c1	86%
NC(=O)c1cc(I)ccc1NC(=O)/C=C/c1ccccc1	51.9%
COc1ccccc1N1CCN(C2=NN=C(c3cccc(Cl)c3)c3ccccc3C2)CC1	-1.01% (active)
CCN1C(=O)N(CC)C2Nn3c(s/c(=C4\C(=O)N(C5CCCC5)c5ccccc54)c3=O)=NC21 (stereo not given)	11%
O=C(S)CNC(=O)c1ccccc1	95.7%
Cc1cc(O)ccc1O	107%
CCCCCCCCCCN1CCC(N2CCCCC2)CC1	-73.2% (active)
COc1ccc(C2=NNC(c3sc(Cl)nc3Cl)C2)cc1 (stereo not given)	70%
CN1CCN(CC(=O)Nc2ccc(-c3nc4ccccc4s3)cc2)CC1	-11.4% (active)
CC(=O)OC1/C=C\CC/C=C\C1 (stereo not given)	109%
CCOC(=O)C1=C(C)NC(C)=C(C(=O)OCc2ccccc2)C1c1cccc(C#N)c1 (stereo not given)	16%
COc1ccc(/C=C/C(=O)c2ccc(Nc3nc(NCCO)nc(Nc4ccc(Cl)cc4)n3)cc2)cc1	73%
CC1CCN(CCCCCOc2ccc3oc4ccccc4c(=O)c3c2)CC1	41.6%
CC(C)C1=C(O)C2=C(C(=O)C1=O)[C@@]1(C)CCCC(C)(C)[C@@H]1CC2	73.1%
O=S(=O)(NCCNc1nccc(-c2c(-c3cccc(O)c3)nc3occn23)n1)c1cccc(F)c1	97%
O=C(NCCc1ccccc1)C1CCC(=O)N1Cc1ccc(Br)cc1 (stereo not given)	108%
